C diff growth = C. difficile growth inhibition; AID 1259249; actives 0.25% (n = 86,000); growth activity, negative = inhibition, % at 16 µg/mL (by protocol); Clostridium difficile clinical isolate growth, OD600, 24 h; stronger effect = lower value;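 active means mean growth activity at or below -80% and every replicate also at or below -80%; inconclusive means mean at or below -80% but some replicate above -80%; inactive means mean growth activity above -80%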;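 further: 0% = DMSO wells and -100% = levofloxacin 16 µg/mL wells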
T cruzi growth-1 = blocks T. cruzi growth in NIH3T3 culture. T. cruzi beta-gal in NIH3T3, GalScreen luminescence, 90 h. inhibition, % at 8.34 µM. actives 5.9% (n = 77,000). AID 624255;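 active means mean inhibition above about 93%, with at least 55% of replicates each passing it, limit read from the data, passing the limit was not always enough; inconclusive means only one of those two conditions holds; inactive means neither condition holds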
Pf Dd2 inh = inhibitors of Plasmodium falciparum Dd2 growth | AID 1159554 | activity change, % at 10 µM | actives 2.3% (n = 94,000) | P. falciparum Dd2 growth, SYBR Green, 72 h; stronger effect = lower value; in the data active means activity change below about -80%; inconclusive means no clear call, values can overlap the other calls
T cruzi growth-2 = inhibitors of T. cruzi proliferation; shares compounds with T cruzi growth-1; T. cruzi beta-gal in NIH3T3, GalScreen luminescence, 90 h; inhibition, % at 8.35 µM; actives 72% (n = 5,600); AID 651739;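 active means mean replicate inhibition above about 95% and at least 55% of replicates individually reaching it, limit read from the data; inconclusive means only one of the two criteria is met; inactive means neither criterion is met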
T cruzi growth-3 = Trypanosoma cruzi proliferation inhibition. shares compounds with T cruzi growth-1. T. cruzi beta-gal in NIH3T3, GalScreen luminescence, 90 h. inhibition, % at 2.09 µM. actives 21% (n = 5,600). AID 651740;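 active means mean inhibition above about 95%, with at least 55% of replicates also reaching it, limit read from the data; inconclusive means meets just one of the two conditions; inactive means meets neither condition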;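 further: plate controls were neutral control median for no effect and positive control median for full effect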
3T3 cytotox = NIH/3T3 (mouse) viability loss; shares compounds with T cruzi growth-1; actives 14% (n = 5,600); NIH/3T3 viability, CellTiter-Glo ATP luminescence, 90 h; cytotoxicity (signal decrease), % at 8.35 µM;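 active means mean signal decrease across replicates above about 35% based on untreated-well scatter, with enough replicates individually passing, limit read from the data; inconclusive means no rule stated though some were filed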;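 further: 0% = median of neutral control wells and 100% = median of positive control wells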
3T3 cytotox 2 = cytotoxicity in mouse NIH/3T3 fibroblasts | shares compounds with T cruzi growth-1 | NIH/3T3 viability, CellTiter-Glo ATP luminescence, 90 h | inhibition, % at 24.9 µM | actives 56% (n = 5,600);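 active means mean loss of cell viability signal at or above a set limit, and enough replicates individually reaching it; inconclusive means meets only the mean limit or only the replicate share; inactive means meets neither condition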;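 further: 0% = median of neutral control wells and 100% = median of positive control wells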
Active calls of the source: *; ? = inconclusive; · = no result shown; ! = a repeat was not active. Only some compounds are listed: those with a hit (about 6.8% of all), similar ones and a draw of the others.

SMILES | C diff growth | T cruzi growth-1 | Pf Dd2 inh | T cruzi growth-2 | T cruzi growth-3 | 3T3 cytotox | 3T3 cytotox 2
CN(C)C(=O)C[C@@H]1CC[C@@H]2[C@H](COc3ccc(NC(=O)C4CCOCC4)cc3C(=O)N2C)O1 | -4 | -34 | 14 | · | · | · | ·
COCCNC(=O)C[C@@H]1C[C@H]2c3cc(NC(=O)Nc4ccccc4)ccc3O[C@H]2[C@H](CO)O1 | -2 | 46 | -18 | · | · | · | ·
C[C@H](CO)N1C[C@H](C)[C@@H](CN(C)C(=O)Nc2ccc(F)cc2)OCCCC[C@H](C)Oc2ccc(NC(=O)Nc3ccccc3)cc2C1=O | 1 | 114* | 16 | 110* | 31 | -1 | -15
Cc1noc(C)c1NC(=O)Nc1ccc2c(c1)C(=O)N(C)[C@H]1CC[C@H](CC(=O)N[C@H]3CCN(Cc4ccccc4)C3)O[C@@H]1CO2 | 5 | -15 | 4 | · | · | · | ·
O=C(C[C@@H]1C[C@@H]2c3cc(NC(=O)C4CCOCC4)ccc3O[C@@H]2[C@H](CO)O1)NCc1ccc2c(c1)OCO2 | · | 16 | 9 | · | · | · | ·
CNC[C@H]1Oc2cc(C#Cc3ccc(F)cc3)ccc2S(=O)(=O)N([C@H](C)CO)C[C@@H]1C | 6 | · | -64 | · | · | · | ·
C/C=C/c1cnc2c(c1)C(=O)N([C@H](C)CO)C[C@H](C)[C@H](CN(C)C(=O)Nc1ccc(OC)cc1)O2 | -3 | 5 | -41 | · | · | · | ·
Cc1ccc(S(=O)(=O)Nc2ccc3c(c2)C(=O)N([C@H](C)CO)C[C@H](C)[C@@H](CN(C)Cc2ccc4c(c2)OCO4)OCCCC[C@H](C)O3)cc1 | 2 | 102* | -76 | 108* | 46 | 19 | 84*
Cc1ccc(S(=O)(=O)N2CC[C@@H]3[C@@H](CO)N(C)c4ccc(-c5cccc(C#N)c5)cc4[C@@H]32)cc1 | -1 | 93 | -7 | · | · | · | ·
Cc1ccccc1S(=O)(=O)N1CCCCN2[C@H](C1)[C@H](c1ccc(-c3cncnc3)cc1)[C@@H]2CO | 11 | 102* | -1 | 100* | 19 | 12 | 24
COC(=O)C[C@H]1CC[C@H]2[C@H](COc3ccc(NS(=O)(=O)c4ccc(C)cc4)cc3C(=O)N2C)O1 | 10 | -3 | -12 | · | · | · | ·
C[C@H]1CN([C@@H](C)CO)C(=O)c2cccc(NC(=O)Nc3ccc(C(F)(F)F)cc3)c2O[C@@H]1CN(C)Cc1ccc(Oc2ccccc2)cc1 | 5 | 127* | -33 | 96* | 67 | 23 | 105*
O=C(C[C@@H]1CC[C@H]2[C@@H](COC[C@@H](O)CN2C(=O)c2ccccc2)O1)N1CCc2ccccc2C1 | 1 | 21 | -1 | · | · | · | ·
C[C@H]1CN([C@@H](C)CO)C(=O)c2cc(C#Cc3ccccc3F)cnc2O[C@@H]1CN(C)C(=O)C1CCOCC1 | -6 | -11 | -35 | · | · | · | ·
C[C@@H]1CN([C@@H](C)CO)S(=O)(=O)c2ccc(Br)cc2O[C@H]1CN(C)Cc1ccccc1F | 5 | · | -16 | · | · | · | ·
C[C@@H]1CN([C@H](C)CO)C(=O)c2ccccc2-c2ccccc2CO[C@H]1CN(C)C(=O)Nc1ccnc(N2CCOCC2)c1 | -1 | ? | 7 | 96* | 74 | -12 | -3
C[C@H](CO)N1C[C@H](C)[C@H](CN(C)Cc2ccccc2)Oc2ncc(/C=C/c3ccccc3)cc2C1=O | 22 | 120*! | -70 | 117* | 91 | 37* | 102*
N#C[C@@H]1[C@H](c2ccc(C#Cc3ccc(F)cc3)cc2)[C@@H](CO)N1c1nc(-c2ccccc2)cs1 | 8 | 36 | 42 | · | · | · | ·
COc1ccc2c3c([nH]c2c1)[C@H](CO)N(C(=O)CN(C)C)CC31CN(Cc2ccncc2)C1 | 4 | · | -32 | · | · | · | ·
Cc1noc(C)c1NC(=O)Nc1cccc2c1O[C@H](CN(C)CC1CC1)[C@@H](C)CN([C@H](C)CO)C2=O | 2 | -35 | 5 | · | · | · | ·
CO[C@@H]1CN(C)C(=O)c2ccc(NS(=O)(=O)c3cccc(C)c3)cc2OC[C@@H](C)N(Cc2cc(F)ccc2F)C[C@H]1C | -3 | 98* | -45 | 106* | 48 | -15 | 2
COc1ccccc1S(=O)(=O)N(C)C[C@@H]1Oc2cc(C#CCC(C)C)ccc2S(=O)(=O)N([C@H](C)CO)C[C@H]1C | 6 | 103* | -83* | 93 | 115* | 44* | 105*
C[C@@H]1CN([C@H](C)CO)C(=O)c2cc(NC(=O)Nc3cccc4ccccc34)ccc2O[C@@H](C)CCCCO[C@H]1CN(C)C(=O)C1CCCCC1 | -5 | ? | -66 | 104* | 106* | 15 | 24
CCCC#Cc1ccc2c(c1)O[C@H](CN(C)Cc1ccc3c(c1)OCO3)[C@H](C)CN([C@H](C)CO)S2(=O)=O | 13 | 130* | ? | 100* | 110* | 6 | 104*
C[C@@H]1CN([C@H](C)CO)C(=O)c2cc(C#CCC3CCCC3)cnc2O[C@H]1CN(C)C(=O)CC1CC1 | 16 | ? | -52 | 96* | 23 | 19 | 83*
SMILES | C diff growth | T cruzi growth-1 | Pf Dd2 inh | T cruzi growth-2 | T cruzi growth-3 | 3T3 cytotox | 3T3 cytotox 2
C[C@@H]1CCCCO[C@@H](CN(C)Cc2ccc(C(F)(F)F)cc2)[C@@H](C)CN([C@@H](C)CO)C(=O)c2cc(NS(=O)(=O)c3ccc(Cl)cc3)ccc2O1 | 27 | 97* | -33 | 87 | 113* | 28 | 102*
CC(C)NC(=O)Nc1ccc2c(c1)C(=O)N([C@H](C)CO)C[C@@H](C)[C@H](CN(C)C(=O)Nc1ccc(C(F)(F)F)cc1)OCCCC[C@@H](C)O2 | 8 | 89 | -53 | · | · | · | ·
C[C@@H]1CN([C@@H](C)CO)C(=O)c2cc(NS(C)(=O)=O)ccc2O[C@H]1CN(C)S(C)(=O)=O | · | -41 | 32 | · | · | · | ·
N#C[C@@H]1[C@H](c2ccc(C#CC3CCCCC3)cc2)[C@H](CO)N1S(=O)(=O)c1ccccc1 | -6 | 80 | -71 | · | · | · | ·
Cc1cccc(-c2ccc([C@H]3[C@@H](CO)N4CCCCN(CCC(F)(F)F)C[C@@H]34)cc2)c1 | 23 | ? | -36 | 94 | 84 | 45* | 105*
CN(C)C(=O)c1cccc(-c2ccc3c(c2)[C@@H]2[C@@H](CCN2C(=O)c2cccc(F)c2)[C@H](CO)N3C)c1 | 4 | 89 | -5 | · | · | · | ·
C[C@H]1CN([C@@H](C)CO)C(=O)c2cccc(NC(=O)NC3CCCCC3)c2O[C@H]1CN(C)Cc1ccc(C(=O)Nc2ccccc2N)cc1 | · | ? | -74 | 101* | ? | -16 | ?
COc1ccc(CN(C)C[C@H]2OCCCC[C@H](C)Oc3ccc(NS(=O)(=O)c4ccc(Cl)cc4)cc3C(=O)N([C@H](C)CO)C[C@H]2C)cc1 | 15 | 94 | ? | · | · | · | ·
COc1ccc2c3c(n(C)c2c1)[C@@H](CO)N(C(=O)C1CC1)CC31CCN(C(=O)C2CCOCC2)CC1 | -2 | · | -16 | · | · | · | ·
COc1ccccc1S(=O)(=O)N(C)C[C@H]1OCc2cn(nn2)CCCC(=O)N([C@H](C)CO)C[C@H]1C | · | -25 | -7 | · | · | · | ·
COc1ccc2c3c(n(C)c2c1)[C@@H](CO)NCC31CN(Cc2ccccc2Cl)C1 | 8 | · | -23 | · | · | · | ·
